Pf Dd2 inh: Plasmodium falciparum Dd2 growth inhibition; P. falciparum Dd2 growth, SYBR Green, 72 h; actives 4.3% (n = 120,000); Potency, µM (series often up to 28.9 µM), for the others: top-dose activity, negative = inhibition, most hits filed as inhibitors; AID 1347417; active = well fitted inhibition curve with a large enough effect;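 also: plate controls were DMSO vehicle for no effect and reference drug for full effect; nearly all actives have a fitted effect of over 65% in size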
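Readout: SYBR Green fluorescence, 485 nm excitation, 535 nm emission, after ~16 h lysis at 37C. Before that, Dd2-infected red cells (2.5% hematocrit) grew 72 h with compound, 29 uM top final concentration.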
* marks the source's active call; other numbers are inactive results; [ ] = dose if it differs, or a comment. The full list was thinned out, with hits kept by preference. Potency is read from the fitted curve at half-maximal effect.

What do the screens show for `O=C(c1ccccc1)N1CCC2(CC1)N=C(c1ccc(Cl)cc1)NO2`?
Pf Dd2 inh: inactive

What do the screens show for `COC[C@H]1CCCN1[C@@H]1[C@H](O)[C@H](CO)O[C@@H]1CN(Cc1cccc(Cl)c1)Cc1cccc(Cl)c1`?
Pf Dd2 inh: 0.708µM*

Results for Cc1cccc(OCC(=O)NCc2ccc3c(c2)CCN3C(=O)c2ccccc2)c1 ?
Pf Dd2 inh: 10µM*

What do the screens show for `O=C1CO[C@H]2CN(Cc3ccncc3)C[C@H]2N1Cc1ccc(F)cc1`?
Pf Dd2 inh: -5.2%[44.1 µM]

What do the screens show for `COc1ccccc1C(=O)N1CC2(C1)C(=O)Nc1ccccc12`?
Pf Dd2 inh: -2.1%

How did COc1ccc(-c2cn3c(n2)CO[C@@H](CNC2CCCC2)C3)cc1 do in these assays?
Pf Dd2 inh: inactive

What do the screens show for `Cc1ccc(NC(=O)C(=O)NCC(c2cccnc2)N2CCN(Cc3ccccc3)CC2)cc1F` (stereo not drawn)?
Pf Dd2 inh: 8.91µM*

Results for COc1cc(C2c3c(-c4ccccc4O)n[nH]c3C(=O)N2Cc2ccco2)ccc1OCC(C)C (stereo not drawn) ?
Pf Dd2 inh: 2.24µM*

How did c1ccc(COc2ccc(CN3CCN(C4CCNC4)CC3)cc2)cc1 (stereo not drawn) do in these assays?
Pf Dd2 inh: 8.91µM*

Results for O=C(C[C@H]1NC(=O)c2ccccc2NC1=O)Nc1nnc(C2CCCO2)s1 (stereo partly drawn) ?
Pf Dd2 inh: inactive

How did COc1ccc(CN2CC[C@@H]3[C@H]2C(=O)NC[C@H](CCC(=O)NCc2ccco2)N3C)cc1 do in these assays?
Pf Dd2 inh: 34.3%

What do the screens show for `COc1ccc(CC(=O)N2[C@@H]3CC[C@H]2CC(NC(=O)c2ccc(F)cc2)C3)cc1OC` (stereo partly drawn)?
Pf Dd2 inh: inactive

Results for CC1(C)[C@H](Cc2cc(COc3ccccc3)on2)C[C@@H]1NC(=O)C1CCC1 ?
Pf Dd2 inh: 11.2µM*

Results for O=C(c1ccoc1)N1CCC(Cc2nc(C3CCOCC3)no2)CC1 ?
Pf Dd2 inh: 8.8%

What do the screens show for `O=C(Cn1cccn1)N1C[C@@H](COCC2CC2)[C@H](c2ccncc2)C1`?
Pf Dd2 inh: inactive

How did COc1ccc(C(=O)N2CCOCC3(CN(Cc4cc(F)cc(F)c4)C3)C2)cc1 do in these assays?
Pf Dd2 inh: 17.5%[44.1 µM]

Results for COc1cc2c(cc1OCC1CC1)NC(=O)C21CCN(Cc2ccncc2)CC1 ?
Pf Dd2 inh: inactive

How did COc1cccc(/C=C/c2onc(C)c2S(=O)(=O)N2CCC(C(=O)N3CCC(C)CC3)CC2)c1 do in these assays?
Pf Dd2 inh: -9.5%

Results for COc1cccc(-c2noc(CC3CCN(C(=O)c4ccc(C)cc4)CC3)n2)c1 ?
Pf Dd2 inh: inactive

How did COc1ccccc1CC(=O)Nc1ccc2ncnc(N3CCCCC3)c2c1 do in these assays?
Pf Dd2 inh: inactive

How did Cc1cccc(-n2cc(CN3CC[C@H](CO)[C@@H](O)C3)cn2)c1 do in these assays?
Pf Dd2 inh: -23.3%

How did Cc1cccc(C(=O)N2CCC(C(NC(=O)CC(C)C)C(=O)N3CCCCC3)CC2)c1 (stereo not drawn) do in these assays?
Pf Dd2 inh: inactive

How did CC(C)NC(=O)N1CCC(OCCOc2cccnc2)CC1 do in these assays?
Pf Dd2 inh: 62.9%

What do the screens show for `COc1cccc(CN2CCC(c3nn(Cc4ccccc4)c(=O)[nH]3)CC2)c1`?
Pf Dd2 inh: inactive

Results for Cc1cccc(-c2nc(CN3C(=O)CN=C(c4ccccc4)c4ccccc43)c(C)o2)c1 ?
Pf Dd2 inh: -21.6%

What do the screens show for `O=C(O)CC1COCCN1C(=O)c1cc(-n2cccn2)ccc1Cl` (stereo not drawn)?
Pf Dd2 inh: 18.3%

Results for COc1ccc(Cl)cc1C(=O)N1CCC(c2n[nH]c(=O)n2-c2ccc(C)cc2)CC1 ?
Pf Dd2 inh: inactive

Results for COc1cc(C)c(-c2nc(Cn3cncn3)c(C)o2)cc1C ?
Pf Dd2 inh: 4.2%

How did CCOC(=O)C1CCN(C(=O)CC(c2ccc(OC)c(OC)c2)c2c[nH]c3c(CC)cccc23)CC1 (stereo not drawn) do in these assays?
Pf Dd2 inh: 1.26µM*

Results for CN(C)CCN(C)[C@H]1[C@@H]2OC[C@@H](O2)[C@@H](NCc2cnc3ccccc3c2)[C@@H]1O ?
Pf Dd2 inh: 18.2%[44.1 µM]

Results for O=C(c1cn(CCOc2ccccc2F)c2ccccc12)C1CCCCC1 ?
Pf Dd2 inh: -27.2%

Results for O=C1CC(c2ccccc2)N(C(=O)C2CC2)CCCN(C(=O)c2c[nH]c3ccccc23)CCN1 (stereo not drawn) ?
Pf Dd2 inh: inactive

Results for CC1CCCCN1C(=O)c1cc(-c2ccc(Br)cc2)on1 (stereo not drawn) ?
Pf Dd2 inh: 42.2%

Results for COCCn1cc(CN2CCc3ccccc3C2)ccc1=O ?
Pf Dd2 inh: inactive

Results for COC[C@H]1CCCN1C(=O)C[C@@H]1O[C@H](CNC(=O)Nc2cccc(F)c2)[C@@H](O)[C@H]1O ?
Pf Dd2 inh: -2.7%[44.1 µM]

What do the screens show for `COCCCN1CC2(CCC1=O)CCN(c1ncnc3onc(C)c13)CC2`?
Pf Dd2 inh: -0.3%

What do the screens show for `COCC(=O)N[C@@H]1CN(S(C)(=O)=O)C[C@H]1CN(C)C`?
Pf Dd2 inh: 12.0%

What do the screens show for `C[S+](=O)([O-])N1CCC(Cn2ccc3c(N4CCOCC4)nc(-c4cccc5[nH]ccc45)cc32)CC1`?
Pf Dd2 inh: -13.8%

How did Cc1cccc(CN2CCc3c(n(Cc4cccnc4)n(-c4ccccc4)c3=O)C2)n1 do in these assays?
Pf Dd2 inh: 4.8%[44.1 µM]

What do the screens show for `Cc1ccc(C)c(CN2C(=O)c3ccccc3S(=O)(=O)c3ccc(C(=O)NCCCN4CCCC(C)C4)cc32)c1` (stereo not drawn)?
Pf Dd2 inh: 3.98µM*

What do the screens show for `c1ccc(Nc2cc3c(cn2)CN(Cc2ncc[nH]2)CCN3)cc1`?
Pf Dd2 inh: 6.8%[44.1 µM]

How did COc1ccc(CN2C(=O)CO[C@H]3CN(Cc4c[nH]c5ccccc45)C[C@H]32)cc1 do in these assays?
Pf Dd2 inh: 7.94µM*

How did O=c1[nH]c(N2CCOCC2)nc2c1CCN(Cc1cc(F)cc(F)c1)CC2 do in these assays?
Pf Dd2 inh: -2.0%[5.79 µM]

How did Cc1ccc(C(=O)/C=C/c2cn(CC(O)CN3CCCCCC3)c3ccccc23)cc1 (stereo not drawn) do in these assays?
Pf Dd2 inh: 12.6µM*

What do the screens show for `CC(C)C[C@@H]1N[C@H](C(=O)NCC2CC2)Cc2cn(Cc3nccn3C)c3cccc1c23`?
Pf Dd2 inh: -17.6%[44.1 µM]

What do the screens show for `Cc1cc(NC(=O)CCc2nc3cccnc3n2Cc2cccs2)ccc1Br`?
Pf Dd2 inh: 84.9%[5.79 µM]

Results for CN(C)C(=O)c1nc(-c2ccc(Cl)cc2)c2ccccn12 ?
Pf Dd2 inh: -8.9%[44.1 µM]

Results for O=C(O)CCC(=O)NC[C@H]1Cn2c(-c3cccc(Cl)c3)cnc2CO1 ?
Pf Dd2 inh: 3.6%[44.1 µM]

How did Cc1cn2nc(C(=O)N3CCC(C(=O)NC4CCC(C)CC4)CC3)cc2c(=O)[nH]1 (stereo not drawn) do in these assays?
Pf Dd2 inh: 20.6%

What do the screens show for `CCN(CC)c1cc(C)c2cc(NC(=O)/C=C/c3ccccc3Cl)ccc2n1`?
Pf Dd2 inh: 10µM*

How did CSc1nc2c([nH]c3ccccc32)c(=O)n1-c1ccc(C)cc1 do in these assays?
Pf Dd2 inh: inactive

Results for Cn1cc(-c2cc3n(n2)CCC(=O)N3CCCC(=O)Nc2ccc(Cl)cc2)c2ccccc21 ?
Pf Dd2 inh: 1.7%

Results for O=C(Cc1ccc(Cl)cc1)NC1CCN(c2cc(-c3ccc(F)cc3)[nH]n2)CC1 ?
Pf Dd2 inh: inactive

What do the screens show for `O=C(NCc1ccc(Cl)nc1)c1cc2cccnn2n1`?
Pf Dd2 inh: -18.8%[44.1 µM]

How did O=C(NC1CCc2n[nH]c(=O)n2CC1)c1ccc2ccccc2n1 (stereo not drawn) do in these assays?
Pf Dd2 inh: inactive

How did CN1Cc2ccc(N3CCOCC3)nc2C(C)(C(=O)NCCCn2ccnc2)C1 (stereo not drawn) do in these assays?
Pf Dd2 inh: inactive
